This is a sample that favours compounds with a hit; in the whole collection about 7.3% have one here.
FLuc modulator: inhibits or activates purified firefly luciferase, miR-21 counter-screen. purified FLuc, Km substrates, luminescence inhibition. P08659. Potency, µM (highest dose often 57.5 µM), for the others: at the highest dose activity change, negative = inhibition, actives largely listed as inhibitors. actives 6.9% (n = 360,000);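 note: plate controls were vehicle for no effect and reference inhibitor for full effect; nearly all actives have a fitted effect of over 55% in size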
Target sequence (P08659 whole entry, looked up): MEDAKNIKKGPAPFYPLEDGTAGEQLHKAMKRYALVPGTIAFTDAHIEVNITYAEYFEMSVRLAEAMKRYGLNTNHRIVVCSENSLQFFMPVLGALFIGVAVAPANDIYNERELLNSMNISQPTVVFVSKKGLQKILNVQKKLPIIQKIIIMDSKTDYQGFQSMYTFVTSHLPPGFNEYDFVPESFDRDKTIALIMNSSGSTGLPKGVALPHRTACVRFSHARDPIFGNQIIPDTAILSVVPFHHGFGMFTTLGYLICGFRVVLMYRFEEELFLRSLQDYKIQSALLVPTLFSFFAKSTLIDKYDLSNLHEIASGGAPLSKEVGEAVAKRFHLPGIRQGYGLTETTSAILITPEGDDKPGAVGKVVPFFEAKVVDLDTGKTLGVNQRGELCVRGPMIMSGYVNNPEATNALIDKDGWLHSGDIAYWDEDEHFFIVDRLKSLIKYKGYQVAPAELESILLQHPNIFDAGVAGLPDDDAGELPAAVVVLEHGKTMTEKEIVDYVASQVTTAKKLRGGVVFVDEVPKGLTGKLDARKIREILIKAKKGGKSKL
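Purified P. pyralis luciferase (10nM final) with 10uM D-luciferin and 10uM ATP (Km levels) in 50mM Tris acetate pH 7.5, 10mM Mg acetate, 0.01% Tween-20, 0.05% BSA; qHTS 6-point titration, ~60 µM downward; luminescence read.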
SMN2 splice up: SMN2 splice variant enhancement; actives 2.8% (n = 210,000); Potency, µM (doses to about 46.1 µM), without a hit: at the top dose activity change, positive = activation, actives largely listed as activators; HEK293 SMN2-luciferase splicing reporter, luminescence, 30-36 h; note: % of control where 0% means no effect; nearly all actives have a fitted effect of over 55% in size
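HEK293 cells carry an SMN2 […]–luciferase reporter in which exon 7 inclusion puts luciferase in frame. Cells were plated 10-12 h before compound addition, then incubated 30-36 h at 37C. ONE-Glo luminescence was read; sodium butyrate at 4.5 mM final served as control.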
NPC1 prom act: activates the NPC1 promoter. AID 485313. actives 2.4% (n = 320,000). Huh7 NPC1 promoter luciferase reporter, 24 h. Potency, µM (top dose mostly 9.22 µM), for the others: at the top dose activation, usual class: activators; note: % of control where 0% means no effect; nearly all actives have a fitted effect of over 60% in size
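Huh7 cells stably carrying NPC1 promoter–luciferase, plated in Opti-MEM with 10% FBS for 2 h, were exposed to compound in DMSO for 24 h at 37 °C; luciferase reagent was added for 10 min and luminescence read.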
Rab9 prom act: Rab9 promoter activation; actives 2.8% (n = 320,000); Huh7 Rab9 promoter-luciferase reporter, luminescence, 24 h; Potency, µM (highest dose often 9.22 µM), for inactives: top-dose activation, negative = inhibition, usual class: activators; AID 485297; note: % of control where 0% means no effect; nearly all actives have a fitted effect of over 60% in size
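Cell-based reporter: Huh7 stable for Rab9 promoter-driven luciferase, plated in reduced-serum medium with 10% FBS at 1500 cells/well, compound-treated 24 h at 37 °C, luminescence read after 10 min reagent.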
p53 reactivation: re-activators of mutant p53 | actives 0.063% (n = 320,000) | Potency, µM (doses to about 92.2 µM), without a hit: at the highest dose activity change, positive = activation, most hits filed as activators | AID 504706 | H1299 p53-A138V BP100-luciferase reporter, luminescence, 24 h; note: % of control where 0% means no effect; nearly all actives have a fitted effect of over 45% in size
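p53-null H1299 cells stably carrying temperature-sensitive p53-A138V and a BP100-luciferase reporter were pinned with compounds (4-point, 1:5 series) and held 24 hrs at 37 deg C. Luminescence was read 10 min after detection reagent.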
ELG1 genotox: induces genotoxicity in HEK293T cells with luciferase-tagged ELG1. HEK293T ELG1-luciferase reporter, luminescence, 16 h. Potency, µM (highest dose often 46 µM), for inactives: top-dose activity change, positive = activation, hits mostly activators. actives 1.3% (n = 330,000). AID 504466; note: % of control where 0% means no effect; nearly all actives have a fitted effect of over 60% in size
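Genotoxicity was scored as increased ELG1-luciferase reporter signal, measured by ONE-Glo luminescence (30 min, room temperature). Compound or vehicle exposure of the HEK293T reporter cells lasted 16 hr at 37°C.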
Starred values were filed as active, the others as inactive; ? = inconclusive; . = no result shown; [ ] = dose if it differs, or a comment. Calls come from the whole dose curve; as a rule, active = well fitted curve in the direction sought with a large enough effect; inconclusive = small, poorly fitted or top-dose-only effect, or another doubt; inactive = no such curve, though single readings can be large; an effect the other way counts as inactive or inconclusive. Potency is the fitted concentration of half-maximal effect.

SMILES	FLuc modulator	SMN2 splice up	NPC1 prom act	Rab9 prom act	p53 reactivation	ELG1 genotox
CCC1CCCCN1CCCNC(=O)c1cc2c(=O)[nH]c3ccccc3c2n1C (stereo unspecified)	-1.9%	-38.2%	-4.9%	-3.3%	14.6%	1.9%
O=C(NCC(=O)N1CCCC(C(F)(F)F)C1)c1ccc(Oc2ccccc2)cc1 (stereo unspecified)	0.269µM*	.	?	2.51µM*	20.5%	?
O=C(Nc1cc(Cl)ccc1N1CCOCC1)c1ccc(Br)o1	0.849µM*	.	3.16µM*	0.562µM*	15.9%	1.16µM*
COc1cc(/C(C#N)=C/c2ccccc2)c([N+](=O)[O-])cc1OC	?	-7.3%	-2.6%	1.8%	8.4%	-2.7%
Cc1ccc(C(c2sc3nc(-c4ccco4)nn3c2O)N2CCOCC2)cc1 (stereo unspecified)	-0.2%	.	.	.	.	.
O=C(Nc1cccnc1)c1cc(-c2ccccc2)on1	4.78µM*	-0.3%	0.7%	-7.5%	12.3%	1.6%
COc1cccc(NC(=O)c2ccn(C)n2)c1	?	14.1µM*	?	2.82µM*	?	?
O=P(O)(O)O[C@@H]1O[C@H](CO)[C@@H](O)[C@H](O)[C@@H]1O	.	-1.9%[9.22 µM]	.	.	.	.
COc1cccc([C@@H]2Oc3ccc(OC)cc3C[C@H]2OC(=O)Nc2cc(OC)c(OC)c(OC)c2)c1	.	3.8%	.	.	.	.
Cc1ccc(Cl)cc1NCc1nnc2n1CCCCC2	1.3%	.	.	.	.	.
COc1cccc(C(=O)O/N=C(\N)c2ccc(C)cc2)c1	1.9µM*	.	3.16µM*	26.0%	?	?
COc1ccc(CCN(C)C(=O)c2c(C)noc2C)cc1OC	-2.0%	.	-6.1%	0.9%	3.9%	1.5%
O=[N+]([O-])c1ccc(/C=N/n2c(C3CCCCC3)n[nH]c2=S)cc1	1.9%	25.9%	0.6%	-1.3%	0.7%	1.5%
CCOC(=O)CSC1=C(C#N)C(c2ccc(C)s2)CC(=O)N1 (stereo unspecified)	0.7%	-40.1%	-17.9%	-17.8%	2.1%	5.1%
C=CCc1ccc(OCc2ccc(C(=O)OC)o2)c(OC)c1	7.57µM*	?	?	0.501µM*	12.5%	10.3µM*
CC(C)(C)c1ccc(C(=O)Nc2ccc(OCc3cc(=O)n4ccsc4n3)cc2)cc1	-2.0%	-9.1%	.	.	.	.
Cn1c(=O)c(-c2ccc(Cl)cc2)nc2cnc(Oc3ccccc3)nc21	.	-5.2%	.	.	.	.
COc1ccc(C(CC(=O)Nc2ccc(C)cn2)N2Cc3ccccc3C2=O)cc1OC (stereo unspecified)	-2.1%	.	.	.	.	.
O=c1oc(-c2ccco2)nc2sc3c(c12)CCCC3	1.51µM*	14.1µM*	10.9%	-3.2%	?	0.4%
CS(=O)(=O)NN1C(=O)c2ccccc2NC1c1ccccc1 (stereo unspecified)	-3.0%	.	-10.0%	1.1%	-3.1%	-0.1%
O=C(O)c1ccc(CSc2nc3ccc(NC(=O)c4ccccc4C(=O)O)cc3s2)cc1	16.9µM*	19.3%	-5.1%	-4.5%	1.5%	-0.7%
Cc1ccc(NC(=O)N2CCC(CN3CCCC3)CC2)c(C)c1	-5.2%	.	.	.	.	.
COc1ccc(C(=O)N2CCC3(CCN(Cc4nccs4)CC3)CC2)cc1	.	-19.5%	.	.	.	.
CC(C)(C)C1CCc2c(sc(NC(=O)c3cccs3)c2C(N)=O)C1 (stereo unspecified)	0.536µM*	-21.1%	?	3.98µM*	9.3%	?
COc1ccc(CCNc2nc(SCc3ccccc3Cl)nc3ccccc23)cc1OC	-0.6%	.	.	.	.	.
SMILES	FLuc modulator	SMN2 splice up	NPC1 prom act	Rab9 prom act	p53 reactivation	ELG1 genotox
N[C@@H](CC1=CS(=O)(=O)c2ccc(Cl)cc21)C(=O)O	.	6.9%[9.22 µM]	.	.	.	.
O=C(Nc1cccc(-c2nc3ccccc3s2)c1)c1ccc2c(c1)OCO2	12µM*	-3.7%	13.8%	-1.7%	10.3%	1.0%
O=C(CCCc1ccccc1)NC1CC(=O)N(c2ccc(F)cc2)C1 (stereo unspecified)	-10.9%	.	.	.	.	.
O=c1[nH]nc(-c2ccc(F)cc2)cc1-c1ccccc1	1.4%	.	2.5%	1.0%	-1.1%	5.6%
COc1ccc(C(=O)Nc2ccc3c(c2)nc(CCNC(=O)c2ccco2)n3C)cc1	15.1µM*	.	4.4%	29.7%	5.5%	4.3%
O=C(c1ccc2c(c1)N(Cc1cccc(Cl)c1)C(=O)c1ccccc1S2(=O)=O)N1CCN(Cc2ccccc2)CC1	-0.7%	.	.	.	.	.
C=CCC1(CC=C)CCCN1C(=O)C1CCC(=O)N(CCc2ccccc2)C1 (stereo unspecified)	10.7µM*	.	3.98µM*	2.82µM*	10.0%	?
Cc1ccc(C)c(N2CCN(C(=O)Cn3cnc4sc(C)c(S(=O)(=O)N5CCN(c6ncccn6)CC5)c4c3=O)CC2)c1	11.2%	8.5%	.	.	.	.
COc1ccc(-c2nnc(C3CCN(S(=O)(=O)c4cccc(Cl)c4)CC3)o2)cc1	-14.3%	-9.3%	.	.	.	.
c1ccc(-c2nc(C3CCCCC3)no2)cc1	16.9µM*	24.2%	11.7%	7.1%	6.6%	20.6µM*
CC(C)(C)c1ccc(OCC(=O)N2CCCCCC2)c(Br)c1	15.1µM*	12.6µM*	?	?	8.7%	?
COc1ccc(CCN2CCC(CNC(=O)c3cnn(-c4ccc(C)cc4)c3C3CCN(C(=O)OC(C)(C)C)CC3)CC2)cc1	-5.2%	.	.	.	.	.
Cc1cc(/C=C2\C(=N)N3N=C(CC(=O)N4CCOCC4)SC3=NC2=O)c(C)n1-c1ccccc1	10.7µM*	.	-2.9%	3.6%	2.5%	6.2%
N/C(=N\OC(=O)CC1CCCCC1)c1ccncc1	19µM*	.	0.1%	0.6%	9.8%	8.4%
CCOc1ccc(NC(=O)c2cccnc2Cl)c([N+](=O)[O-])c1	0.3%	1.0%	1.0%	2.1%	24.7%	3.0%
Cc1ccc(CN2C(=O)C(=O)c3cc(Br)cc(C)c32)cc1	?	-13.1%	.	.	.	.
CC(CC(=O)N1CCN(c2ccccc2)CC1)S(=O)(=O)c1ccc2c(c1)NC(=O)CO2 (stereo unspecified)	-2.2%	.	7.7%	-11.0%	-2.9%	-13.0%
O=C(NCc1ccccc1)c1cnc2n(c1=O)CCS2	2.9%	-0.4%	12.5%	10.4%	-5.1%	-0.8%
COc1cccc(NC(=O)Cn2c(=O)n(-c3ccc(C)cc3)c(=O)c3ccccc32)c1	-6.5%	-2.7%	.	.	.	.
Clc1ccc2c(NC3CCC(N4CCCCC4)CC3)ccnc2c1 (stereo unspecified)	.	-3.9%[9.22 µM]	.	.	.	.
Cc1ccc(/C=c2\sc3nc(-c4cccnc4)nn3c2=O)cc1	4.78µM*	16.9%	9.1%	7.5%	8.7%	8.5%
COc1ccc(C(=O)SC2=NCCS2)cc1OC	1.0%	.	0.0%	2.3%	2.7%	-1.4%
CCCCN1CSC(=S)N(Cc2ccccc2)C1	.	2.1%[9.22 µM]	.	.	.	.
COc1cc(/C=C(\C#N)c2nc3ccccc3[nH]2)ccc1OCc1ccccc1F	-2.3%	-5.7%	.	.	.	.
C=CCn1cccc(C(=O)Nc2ccc(C)c(Cl)c2)c1=O	9.53µM*	.	2.51µM*	?	?	?
COc1ccc2nc(SCC(N)=O)[nH]c2c1	-6.3%	18.3%	0.5%	-3.9%	4.0%	0.5%

Source: PubChem BioAssay
